Assay results: PubChem BioAssay (Tox21)
Where “and” joins values, the source holds several entries; their conditions need not be identical. Equal entries are not always repeated. Unmarked numbers belong to inactive results. Records with an inconclusive call do not appear. Entries that show only a call come without a potency. Calls of active or inactive are those of the source. Unless noted, calls follow the shape of the dose curve; as a rule, active = well fitted curve in the direction sought with a large enough effect in the repeat runs; inconclusive = weak or mixed curves; inactive = no such curve, though single readings can be large; an effect the other way counts as inactive or inconclusive.

How the values were obtained:
[1] = target: Glucocorticoid receptor (Homo sapiens) (UniProt P04150); test: qHTS assay to identify small molecule antagonists of the glucocorticoid receptor (GR) signaling pathway (AID 720692; active = well fitted inhibition curve with a large enough effect in the signal ratio in the repeat runs, not every such curve was filed as active; the % refers to the signal ratio; also: potency is read from the fitted curve at half-maximal effect)
Glucocorticoid receptor (Homo sapiens), sequence (P04150 whole entry, looked up): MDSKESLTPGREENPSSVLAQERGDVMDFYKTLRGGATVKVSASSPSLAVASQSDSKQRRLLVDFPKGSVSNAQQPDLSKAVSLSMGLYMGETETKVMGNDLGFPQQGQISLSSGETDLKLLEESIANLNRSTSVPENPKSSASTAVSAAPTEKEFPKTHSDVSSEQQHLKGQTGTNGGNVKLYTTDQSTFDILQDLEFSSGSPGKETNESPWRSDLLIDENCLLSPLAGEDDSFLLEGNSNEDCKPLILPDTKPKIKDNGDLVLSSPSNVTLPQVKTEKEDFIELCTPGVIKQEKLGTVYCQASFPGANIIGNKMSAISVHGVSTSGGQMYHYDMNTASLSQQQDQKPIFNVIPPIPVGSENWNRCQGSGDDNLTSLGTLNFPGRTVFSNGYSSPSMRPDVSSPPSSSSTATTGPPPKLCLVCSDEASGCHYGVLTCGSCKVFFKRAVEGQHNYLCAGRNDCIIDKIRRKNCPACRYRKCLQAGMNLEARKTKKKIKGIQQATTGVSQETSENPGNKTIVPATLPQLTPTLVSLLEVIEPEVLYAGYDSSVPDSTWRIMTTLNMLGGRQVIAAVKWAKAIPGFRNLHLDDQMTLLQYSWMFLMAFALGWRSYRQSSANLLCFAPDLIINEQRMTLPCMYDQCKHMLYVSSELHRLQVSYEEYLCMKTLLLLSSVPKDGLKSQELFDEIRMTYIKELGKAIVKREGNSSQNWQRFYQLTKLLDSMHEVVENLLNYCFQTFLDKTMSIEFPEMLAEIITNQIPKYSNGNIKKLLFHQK
How it was run: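 Quantitative HTS in antagonist format: HeLa cells expressing endogenous GR and a stably integrated GRE-bla reporter, stimulated with 5 nM dexamethasone (final) alongside test compounds for 18 h.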

[2] = target: Androgen receptor (Homo sapiens) (UniProt P10275); test: qHTS assay to identify small molecule antagonists of the androgen receptor (AR) signaling pathway (AID 743035; active = well fitted inhibition curve with a large enough effect in the signal ratio in the repeat runs, not every such curve was filed as active; the % refers to the signal ratio; also: potency is read from the fitted curve at half-maximal effect)
Androgen receptor (Homo sapiens), sequence (P10275 whole entry, looked up): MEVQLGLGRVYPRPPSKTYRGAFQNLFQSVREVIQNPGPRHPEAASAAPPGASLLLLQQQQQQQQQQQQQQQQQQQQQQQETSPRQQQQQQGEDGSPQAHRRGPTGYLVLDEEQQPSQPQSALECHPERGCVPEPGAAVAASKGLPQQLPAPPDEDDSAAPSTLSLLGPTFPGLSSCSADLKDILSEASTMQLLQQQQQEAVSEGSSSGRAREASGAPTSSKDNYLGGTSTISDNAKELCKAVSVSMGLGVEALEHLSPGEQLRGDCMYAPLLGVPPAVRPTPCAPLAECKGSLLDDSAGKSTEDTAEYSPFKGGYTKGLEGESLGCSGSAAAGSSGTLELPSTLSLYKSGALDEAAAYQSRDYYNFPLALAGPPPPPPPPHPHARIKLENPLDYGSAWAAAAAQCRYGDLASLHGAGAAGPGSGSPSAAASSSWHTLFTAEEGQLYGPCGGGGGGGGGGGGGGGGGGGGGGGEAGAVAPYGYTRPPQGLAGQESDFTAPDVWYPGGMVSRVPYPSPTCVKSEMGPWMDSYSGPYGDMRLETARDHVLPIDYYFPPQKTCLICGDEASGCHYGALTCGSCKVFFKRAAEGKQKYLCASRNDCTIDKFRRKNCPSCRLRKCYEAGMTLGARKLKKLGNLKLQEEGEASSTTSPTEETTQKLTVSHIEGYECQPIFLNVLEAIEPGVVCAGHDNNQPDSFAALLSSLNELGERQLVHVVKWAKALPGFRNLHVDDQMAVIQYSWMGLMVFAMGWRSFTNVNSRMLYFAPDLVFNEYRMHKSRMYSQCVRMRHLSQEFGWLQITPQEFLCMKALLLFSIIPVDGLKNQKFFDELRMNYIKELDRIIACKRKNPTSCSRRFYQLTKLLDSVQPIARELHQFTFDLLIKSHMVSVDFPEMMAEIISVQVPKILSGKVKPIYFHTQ
How it was run: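 Quantitative HTS of the Tox21 10K library used HEK293 AR-UAS-bla cells stimulated with R1881 alongside compound for 16 h at 37C, followed by beta-lactamase FRET detection (LiveBLAzer B/G, 2 h, RT).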

[3] = target: Androgen receptor (Homo sapiens) (UniProt P10275); test: qHTS assay to identify small molecule agonists of the androgen receptor (AR) signaling pathway (AID 743036; active = well fitted activation curve with a large enough effect in the signal ratio in the repeat runs, with a control signal flat, not every such curve was filed as active; the % refers to the signal ratio; also: potency is read from the fitted curve at half-maximal effect)
How it was run: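 Agonist activity was scored by beta-lactamase reporter fluorescence in stably transfected HEK293 cells exposed to compounds for 16 h at 37C and 5% CO2. Substrate loading took 2 h at room temperature.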

[4] = target: Androgen receptor (Homo sapiens) (UniProt P10275); test: qHTS assay to identify small molecule agonists of the androgen receptor (AR) signaling pathway using the MDA cell line (AID 743040; also: nearly all actives have a fitted effect of over 20% in size; also: potency is read from the fitted curve at half-maximal effect)
How it was run: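 Luciferase agonist assay: 16 h compound exposure at 37C without CO2 in MDA-kb2 AR-luc cells, whose MMTV promoter responds to both AR and GR. Luminescence measured after 30 min room-temperature incubation with ONE-Glo.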

[5] = target: Androgen receptor (Homo sapiens) (UniProt P10275); test: qHTS assay to identify small molecule antagonists of the androgen receptor (AR) signaling pathway using the MDA cell line (AID 743042; also: nearly all actives have a fitted effect of over 55% in size; also: potency is read from the fitted curve at half-maximal effect)
How it was run: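 Antagonist mode: compounds plus R1881 agonist added to MDA-kb2 AR-luc cells, incubated 16 h at 37C. Luciferase reporter luminescence quantified, with multiplexed CellTiter-Fluor readout for cell viability.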

[6] = target: Nuclear receptor subfamily 1 group I member 2 (Homo sapiens) (UniProt O75469); test: CYP3A4 induction through human pregnane X receptor (PXR) by small molecules, qHTS assay (AID 1346984); also: nearly all actives have a fitted effect of over 40% in size; also: potency is read from the fitted curve at half-maximal effect
How it was run: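 Induction measured in HepG2-based DPX-2 cells co-expressing human PXR and a CYP3A4 promoter-driven luciferase. After a 24-hour compound exposure, cells received CYP3A4 luciferin substrate at 3uM final for 3 hours, and light output was then recorded.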

[7] = target: Nuclear receptor subfamily 1 group I member 2 (Homo sapiens) (UniProt O75469); test: Human pregnane X receptor (PXR) activation by small molecules, qHTS assay (AID 1346985); also: nearly all actives have a fitted effect of over 40% in size; also: potency is read from the fitted curve at half-maximal effect
How it was run: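 DPX-2 cells (HepG2 co-transfected with a PXR response element and a CYP3A4-promoter luciferase construct) were seeded at 2,000 per well, rested 5 hr at 37C, then exposed to DMSO-dissolved compounds for 24 hr. Activation was read as luciferase luminescence.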

[8] = target: Nuclear receptor subfamily 1 group I member 2 (Rattus norvegicus) (UniProt Q9R1A7); test: Rat pregnane X receptor (rPXR) activation by small molecules, qHTS assay (AID 1346983); conditions: rPXR luciferase reporter cells, One-Glo luminescence, 24 h; max activation: active compounds read high; also: nearly all actives have a fitted effect of over 20% in size
Nuclear receptor subfamily 1 group I member 2 (Rattus norvegicus), sequence (Q9R1A7 whole entry, looked up): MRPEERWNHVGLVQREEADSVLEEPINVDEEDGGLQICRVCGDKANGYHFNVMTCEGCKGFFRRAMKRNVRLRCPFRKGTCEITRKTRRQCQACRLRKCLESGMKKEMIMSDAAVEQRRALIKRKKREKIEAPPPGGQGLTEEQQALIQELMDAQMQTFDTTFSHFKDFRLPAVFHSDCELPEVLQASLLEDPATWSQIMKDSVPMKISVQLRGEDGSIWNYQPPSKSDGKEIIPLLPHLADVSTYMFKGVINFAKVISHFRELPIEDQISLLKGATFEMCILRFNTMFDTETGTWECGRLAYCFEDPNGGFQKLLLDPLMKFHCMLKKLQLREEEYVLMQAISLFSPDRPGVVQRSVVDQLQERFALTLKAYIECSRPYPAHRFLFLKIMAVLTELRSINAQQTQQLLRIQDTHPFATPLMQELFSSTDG
How it was run: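 Luminescent readout (One-Glo luciferase, 30 min room temperature) followed 24 hr compound treatment at 37 C of rPXR cells plated 2,000 per well and preincubated 5hr; qHTS format with compounds delivered in DMSO.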

O=C1Nc2ccc(Cl)cc2C(c2ccccc2Cl)=NC1O (stereo not given)
Potency [1]: inactive
Potency [2]: inactive
Potency [3]: inactive
Potency [4]: inactive

Cc1ccccc1-n1c(CF)nc2ccc(N)cc2c1=O
Potency [2]: inactive
Potency [3]: inactive
Potency [4]: 26.6 µM (active)
Potency [5]: inactive
Potency [6]: 7.08 µM (active)
Potency [7]: inactive

CNC(C)C(O)c1ccc(O)cc1 (stereo not given)
Potency [6]: inactive
Potency [7]: inactive

CCCCNCC(O)c1ccc(O)cc1 (stereo not given)
Potency [6]: inactive

Cc1cccc(C(C)c2cnc[nH]2)c1C (stereo not given)
Potency [6]: inactive
Potency [7]: inactive

CN1C(=O)CC(=O)N(c2ccccc2)c2cc(Cl)ccc21
Potency [1]: inactive
Potency [6]: inactive

C[C@@H](Cc1ccccc1)N(C)C
Potency [2]: inactive
Potency [3]: inactive
Potency [4]: inactive
Potency [5]: inactive
Potency [7]: inactive

CC(N)Cc1ccc(O)cc1 (stereo not given)
Potency [7]: inactive

CNC1(c2ccccc2Cl)CCCCC1=O (stereo not given)
max activation [8]: -2.7% and 3.43%

c1ccc2c(c1)Sc1ccccc1N2C[C@@H]1CN2CCC1CC2
Potency [1]: inactive

C[C@]12C=CC(=O)C=C1CC[C@@H]1[C@@H]2CC[C@]2(C)OC(=O)CC[C@@H]12
Potency [6]: inactive

C[C@@H]([C@H](O)c1ccccc1)N(C)C
Potency [1]: inactive
Potency [7]: inactive

CC(C)C[C@H](CN)CC(=O)O
Potency [1]: inactive
Potency [6]: inactive
Potency [7]: inactive

COC(=O)[C@@H]1[C@H]2CC[C@@H](C[C@H]1OC(=O)c1ccccc1)N2C
Potency [2]: inactive
Potency [3]: inactive
Potency [4]: inactive
Potency [5]: inactive
Potency [6]: inactive

CCCCCc1cc(O)c2c(c1)OC(C)(C)[C@@H]1CCC(C)=C[C@@H]21
Potency [3]: inactive
Potency [4]: inactive
Potency [5]: inactive
Potency [6]: inactive

c1ccc(C2(N3CCCC3)CCCCC2)cc1
Potency [7]: 5.01 µM (active)

CCNCC(O)c1cccc(O)c1 (stereo not given)
Potency [1]: inactive
max activation [8]: 1.03%

CN(C)CCCCCCN(C)C (tested in a mixture with another compound)
Potency [1]: inactive
max activation [8]: -5.32%

NCC(O)c1cccc(O)c1 (stereo not given)
Potency [2]: inactive
Potency [3]: inactive
Potency [4]: inactive
Potency [5]: inactive
Potency [6]: inactive
Potency [7]: inactive

CN1c2ccccc2C(NCCCCCCC(=O)O)c2ccc(Cl)cc2S1(=O)=O (stereo not given)
max activation [8]: -2.51%

COC([CH2][Hg])CNC(=O)c1ccccc1OCC(=O)O (stereo not given)
Potency [1]: inactive
Potency [6]: inactive

CC1(C)[C@H](C=C(Cl)Cl)[C@H]1C(=O)OCc1c(F)c(F)cc(F)c1F
Potency [1]: inactive
Potency [6]: inactive
Potency [7]: inactive

CCCC(C)C1(CC)C(=O)NC(=O)NC1=O (stereo not given)
Potency [6]: inactive
Potency [7]: inactive

NCC[C@H](O)C(=O)N[C@@H]1C[C@H](N)[C@@H](O[C@H]2O[C@H](CN)[C@@H](O)[C@H](O)[C@H]2N)[C@H](O[C@@H]2O[C@H](CO)[C@@H](O)[C@H]2O)[C@H]1O
Potency [4]: inactive
Potency [5]: inactive
max activation [8]: -1.3%

OC[C@@H](O)[C@H]1O[C@@H]2O[C@@H](C(Cl)(Cl)Cl)O[C@@H]2[C@H]1O
Potency [1]: inactive
Potency [7]: inactive

COc1ccc(OC)c([C@@H](O)[C@H](C)N)c1
Potency [1]: inactive
Potency [4]: inactive
Potency [5]: inactive
Potency [6]: inactive

CNC(=O)Oc1ccccc1C(=O)Nc1ccccc1
Potency [1]: inactive
Potency [4]: inactive
Potency [5]: inactive
Potency [7]: 22.4 µM (active)

[S]=[Sb](=[S])[S][Sb](=[S])=[S]
Potency [1]: inactive
Potency [6]: inactive
Potency [7]: inactive

CC(=O)O[C@H]1CC[C@H]2[C@@H]3CCC4=CC(=O)CCC4=C3C=C[C@]12C
Potency [1]: 2.68 µM (active)
Potency [4]: 0.0017 µM (active)
Potency [5]: inactive
Potency [7]: inactive

O=C1OC2(c3cc(Br)c(O)cc3Oc3c2cc(Br)c(O)[c]3[Hg])c2ccccc21 (stereo not given)
Potency [6]: inactive

Cc1ccccc1-n1c(C)nc2ccccc2c1=O
Potency [1]: inactive
Potency [6]: inactive

O=C(NC(=O)c1c(F)cccc1F)Nc1ccc(Cl)c(Oc2ncc(C(F)(F)F)cc2Cl)c1
Potency [7]: inactive

O=C(OCCN1CCCCC1)C(O)(c1ccccc1)c1ccccc1
Potency [6]: inactive
Potency [7]: inactive

CCCCC[C@@H](O)C1C(=O)OC(C)[C@H](O)/C=C/C=C/C=C/C=C/C=C(\C)C(O)C(O)C(O)C[C@H](O)C[C@H](O)C[C@H](O)C[C@H](O)C[C@@H]1O (stereo not given in full)
Potency [6]: inactive
Potency [7]: inactive

C[C@]12CC[C@H](O)C[C@H]1CC[C@@H]1[C@@H]2CC[C@]2(C)[C@@H](c3ccc(=O)oc3)C[C@H]3O[C@]132
Potency [2]: 6.01 µM (active)
Potency [5]: 21.1 µM (active)
Potency [7]: 3.98 µM (active)

CC(=O)O[C@H]1C[C@H](O[C@H]2[C@@H](O)C[C@H](O[C@H]3[C@@H](O)C[C@H](OC4CC[C@@]5(C)[C@H](CC[C@@H]6[C@@H]5CC[C@]5(C)[C@@H](C7=CC(=O)OC7)CC[C@]65O)C4)O[C@@H]3C)O[C@@H]2C)O[C@H](C)[C@H]1O[C@@H]1O[C@H](CO)[C@@H](O)[C@H](O)[C@H]1O (stereo not given in full)
Potency [5]: 1.68 µM (active)
Potency [6]: inactive
Potency [7]: inactive

CCC(N)Cc1c[nH]c2ccccc12 (stereo not given)
Potency [6]: inactive

CC(=O)[C@H]1CC[C@H]2[C@@H]3CC[C@@H]4C[C@H](O)CC[C@]4(C)[C@H]3CC[C@]12C
Potency [7]: inactive

CCc1cc(OC)c(C[C@@H](C)N)cc1OC
Potency [1]: inactive

O=C(O)CCCO
Potency [1]: inactive
Potency [2]: inactive
Potency [3]: inactive
Potency [4]: inactive
Potency [5]: inactive

O=c1ccc2cc(O[C@@H]3O[C@H](CO)[C@@H](O)[C@H](O)[C@H]3O)c(O)cc2o1
Potency [3]: 9.1 µM (active)
Potency [4]: inactive
Potency [5]: inactive

C[C@@H]1[C@@H]2Cc3ccc(O)cc3[C@@]1(C)CCN2CC1CC1
Potency [1]: inactive
Potency [2]: inactive
Potency [3]: inactive
Potency [4]: inactive
Potency [5]: inactive

C=CCC1(C(C)CCC)C(=O)N=C(S)NC1=O (stereo not given)
Potency [1]: inactive
Potency [3]: inactive
Potency [4]: inactive
Potency [5]: inactive

C=C[C@H]1CN2CC[C@H]1C[C@H]2[C@H](OC(=O)OCC)c1ccnc2ccc(OC)cc12
Potency [1]: inactive

C[C@H]1[C@H]2Cc3ccc(O)cc3[C@]1(C)CCN2CCc1ccccc1
Potency [1]: inactive

CCCCNC(C)(C)[P+](=O)O
Potency [2]: inactive
Potency [3]: inactive
Potency [4]: inactive
Potency [5]: inactive

C=CCC1([C@@H](C)CCC)C(=O)NC(=O)NC1=O
Potency [1]: inactive

CNC(C)CC1CCCCC1 (stereo not given)
Potency [1]: inactive
Potency [2]: inactive
Potency [3]: inactive
Potency [4]: inactive
Potency [5]: inactive

CCNC1(c2cccs2)CCCCC1=O (stereo not given)
Potency [1]: inactive

CCC1(c2ccccc2)C(=O)NC(=O)N(C)C1=O (stereo not given)
Potency [1]: inactive

Cc1nnc2n1-c1sc(Br)cc1C(c1ccccc1Cl)=NC2
Potency [2]: 8.49 µM (active)
Potency [3]: inactive
Potency [4]: inactive
Potency [5]: inactive

O=C1CN=C(c2ccccc2)c2cc(Cl)ccc2N1
Potency [1]: 23.9 µM (active)

CN1CC[C@@]23CCCC[C@@H]2[C@@H]1Cc1ccc(O)cc13
Potency [3]: inactive
Potency [4]: 26.6 µM (active)
Potency [5]: inactive

C[C@@H](N)C(=O)c1ccccc1
Potency [1]: inactive
Potency [2]: inactive
Potency [3]: inactive
Potency [4]: inactive
Potency [5]: inactive
